# In all, about 1,800 compounds went through this assay and about 710 (39%) were called active. Roughly 28% stayed inconclusive and do not appear here.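 Rule for the calls: active = luciferase signal rise whose fitted curve crosses a set activity limit at or below the top valid tested dose; inconclusive = flat fit with 30 to 70% rise, or poor fit; inactive = signal falling, flat within 30%, or crossing above top dose.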 The list is a sample of the results. Entries with a potency or affinity are not part of this list.
# Assay: reporter signal increase, D54 LucT cells – cell-based, luminescence, cherry pick, counter-screen for N-linked glycosylation inhibitor project, dose response (AID 624404)
# Settings: D54 LucT luciferase reporter counterscreen, 24 h; series mostly up to 19.5 µM
row,SMILES,outcome
1,Cc1cccc2[nH]c3c(N4CCC5(CC4)OCCO5)ncnc3c12,inactive
2,COc1ccc(CNC(=O)C2Cc3c(-c4ccc5c(c4)OCO5)ccnc3O2)cc1OC (stereo unspecified),inactive
3,COC(=O)c1cc(=O)n(Cc2ccc3c(c2)OCO3)c(=Nc2ccc(F)c(Cl)c2)s1,inactive
4,COc1ccc(-c2nc3c(C(=O)NCCN(C)C)cccc3c3ccccc23)cc1,inactive
5,COc1cccc2nc3c(C(=O)NCCN(C)C)cccc3cc12,inactive
6,CCN(c1ccccc1)S(=O)(=O)c1ccc(C(=O)NC2CCN(Cc3ccccc3)CC2)cc1,inactive
7,Nc1nc(=S)c2ncn(C3OC(CO)C(O)C3O)c2[nH]1 (stereo unspecified),inactive
8,COC(=O)Nc1ccc(S(=O)(=O)N2CCCc3ccccc32)cc1,inactive
9,COC(=O)c1ccc(S(=O)(=O)N2CCc3ccccc32)cc1,inactive
10,O=C1CCCN1c1ccc(S(=O)(=O)Nc2ccc3c(c2)OCCO3)cc1,inactive
11,Cc1nc([N+](=O)[O-])c(Sc2nc3ccccc3[nH]2)n1Cc1ccccc1,inactive
12,COc1ccc(OC)c(NS(=O)(=O)c2ccc(SC)cc2)c1,inactive
13,O=C1/C(=C/c2ccccc2)CCc2ccc(Cl)nc21,inactive
14,c1cc2c3c(cccc3c1)C(N1CCCCC1)=N2,inactive
15,Nc1c(N(CCC2=CCCCC2)C(=O)COc2ccc(F)cc2Cl)c(=O)[nH]c(=O)n1Cc1ccccc1,inactive
16,COc1ccc(-c2cc(C(F)F)n3ncc(C(=O)N4CCc5ccccc54)c3n2)cc1,inactive
17,O=c1cc(-c2ccccc2)[nH]n1-c1nc2ccccc2[nH]1,inactive
18,CCCCCc1ccc(OCCC[n+]2ccccc2)c(CCCCC)c1,inactive
19,Cc1cnc(C(=O)OCC(=O)NC2CCCCCCC2)cn1,inactive
20,NC(=O)[C@H]1CC2(CC(c3cccc(NC(=O)COc4ccc(Cl)cc4)c3)=NO2)CN1C(=O)C(c1ccccc1)c1ccccc1 (stereo partly specified),inactive
21,O=C(N/N=C\c1cccnc1)c1cc(-c2ccccc2)nc2c(Cl)cccc12,inactive
22,COc1ccc(NC(=O)c2nc(C)c(C3(C)CC(c4ccccc4)=NO3)s2)cc1 (stereo unspecified),inactive

row,SMILES,outcome
1,CCOC(=O)c1c(C)nc2sc3c(=O)n(-c4ccc(C)cc4)cnc3c2c1-c1ccc(OC)cc1,inactive
2,CCOC(=O)C1=C(Cc2ccc(F)cc2)C(=O)c2ccccc2C1=O,inactive
3,COC(=O)c1ccccc1NC(=O)Cn1nnc(-c2ccc(OC)cc2)n1,inactive
4,COc1ccc(Cn2c(=O)cc(N)n(-c3ccccc3C)c2=O)cc1,inactive
5,CCOc1ccc(OCC(=O)N(CCC2=CCCCC2)c2c(N)n(Cc3ccccc3)c(=O)[nH]c2=O)cc1,inactive
6,CC(C)CN(C(=O)COC(=O)CCSc1ccc(Cl)cc1)c1c(N)n(Cc2ccccc2)c(=O)[nH]c1=O,inactive
7,COc1ccc(-c2cc(-c3ccccc3)c(C#N)c(S(C)=O)n2)cc1 (stereo unspecified),inactive
8,CN1CCN(CC(=O)Nc2cc(N(C)C)nc3ccccc23)CC1,inactive
9,Cc1cc(Br)cc2c(C(=O)Nc3c(C)n(C)n(-c4ccccc4)c3=O)cc(-c3cccs3)nc12,inactive
10,CCCn1c(CN2CCN(C(=O)OCC)CC2)nc2cc(NC(=O)CC)ccc21,inactive
11,CC(C)(C)NCC(O)CON=C1c2ccccc2-c2ccccc21 (stereo unspecified),inactive
12,Cc1ccccc1OCCOC(=O)c1c(-c2ccccc2)noc1C,inactive
13,Cc1ccc(-c2cc(C(F)F)n3ncc(C(=O)N4CCc5ccccc54)c3n2)cc1,inactive
14,CC(C)Oc1ccccc1C1CC(=O)Nc2cc3c(cc21)OCO3 (stereo unspecified),inactive
15,CCOc1cccc2sc(Nc3nc4ccc(NC(C)=O)cc4s3)nc12,inactive
16,Cc1cc(C)c2c(N)c3ccccc3nc2n1,inactive
17,CCc1ccc2nc3nc(C)cc(C)c3c(N)c2c1,inactive
18,COC(=O)C1=C(C(=O)OC)[C@@H]2N(Cc3ccccc3)c3ccccc3[C@@]23C[C@@H](C(=O)OC)N(C(=O)c2cc(C)oc2C)C3=N1,inactive
19,C=CCN1c2ccccc2[C@]23C[C@@H](C(=O)OC)N(C(=O)c4ccc(Br)cc4)C2=NC(C(=O)OC)=C(C(=O)OC)[C@H]13,inactive
20,CCCOC(=O)c1[nH]c2c(c1C)C(=O)CC(c1cccs1)C2 (stereo unspecified),inactive
21,COc1ccc(/C=C2\SC(=S)N(CCC(=O)NC3CCCC3)C2=O)cc1OC,inactive
22,COc1cc2c3c(cccc3c1)C(=O)N(CCN1CCCC1)C2=O,inactive

row,SMILES,outcome
1,COc1cc(/C=C2/C(=O)N(C)C(=S)N2C)ccc1OCc1cccc(F)c1,inactive
2,Cc1ccc(C)c(N2CCN(S(=O)(=O)c3ccc(-c4ccc(=O)[nH]n4)o3)CC2)c1,inactive
3,CC1(C(=O)NCc2cccs2)Cc2c(-c3ccc(C(N)=O)cc3)ccnc2O1 (stereo unspecified),inactive
4,CC(=O)Nc1cccc(-c2ccnc3c2CC(C(=O)NCc2ccc(F)c(F)c2)O3)c1 (stereo unspecified),inactive
5,CC(=O)c1cccc(-c2ccnc3c2CC(C(=O)NCc2cccs2)O3)c1 (stereo unspecified),inactive
6,Cc1ccc(CNC(=O)Cc2ccc(-n3c(=O)[nH]c4ccsc4c3=O)cc2)cc1,inactive
7,COc1cc(C2CC(=O)Nc3cc(C)c(C)cc32)cc(OC)c1OC (stereo unspecified),inactive
8,CN1CCN(C(c2ccc(Br)cc2)c2cc(Cl)c3cccnc3c2O)CC1 (stereo unspecified),inactive
9,COc1ccc2noc3c2c1C(=O)c1ccccc1-3,inactive
10,CCN(CC)CCCNc1ccc2ncn3c4ccc(O)cc4c(=O)c1c23,inactive
11,COc1cc(C)c2sc3ccccc3c(=O)c2c1NCCN(C)C,inactive
12,COc1ccc2sc3cccc(NCCN(C)C)c3c(=O)c2c1,inactive
13,CN(C)CCNc1ccc2nnn3c4ccc(O)cc4c(=O)c1c23,inactive
14,COc1ccc(-n2c(C)cc(C(=O)CCl)c2C)cc1,inactive
15,c1ccc2sc(Sc3ncnc4sccc34)nc2c1,inactive
16,COc1ccc2c(C)nc(Nc3nc(-c4ccccc4)cc(=O)[nH]3)nc2c1,inactive
17,COc1ccc(C2=NOC(C(=O)NCc3ccco3)C2)cc1OC (stereo unspecified),inactive
18,O=C(NCc1cccs1)C1CC(c2ccc(Cl)c(Cl)c2)=NO1 (stereo unspecified),inactive
19,COc1cc(OC)c(C2=NOC(C(=O)NCc3cccs3)C2)cc1Cl (stereo unspecified),inactive
20,CCn1cc2nc(SCC(=O)Nc3ccc(OC)cc3OC)n(Cc3ccc(OC)cc3)c(=O)c2n1,inactive
21,CC(=O)c1cccc(NC(=O)CSc2ncc(C(=O)Nc3ccccc3)c(=O)n2C)c1,inactive
22,Cn1c(SCC(=O)c2ccccc2)ncc(C(=O)Nc2ccc(F)cc2)c1=O,inactive

row,SMILES,outcome
1,COc1ccc(CN(C)c2ncnc3sccc23)c(OC)c1OC,inactive
2,Cc1ccc(/C=N/NC(=O)c2c(C)nc3ccc(Br)cn23)cc1,inactive
3,NC(N)=N/N=C/c1ccc2cccc(OCc3ccccc3)c2n1,inactive
4,O=C(N/N=C/c1cccnc1)c1cc(-c2ccc(Br)cc2)nc2ccccc12,inactive
5,Cc1ccc(/C=N/NC(=O)CCn2nc(C)cc2C)c(C)c1,inactive
6,Brc1ccc(CSc2ccc3nnc(-c4cccnc4)n3n2)cc1,inactive
7,Cc1ccccc1OCCc1c(C)[nH]c(=S)[nH]c1=O,inactive
8,CCN1Cc2c(/C=C/c3ccccc3)nc3ccc(OC)cc3c2N(c2cccc(Cl)c2)C1,inactive
9,COc1cc2nc(NC(=O)c3ccccc3)sc(=O)c2cc1OC,inactive
10,O=C(Nc1nc2ccccc2c(=O)s1)c1ccco1,inactive
11,Cc1ccc(C(=O)NC(=C(Cl)Cl)S(=O)(=O)c2ccc(C)cc2)cc1,inactive
12,CC(=O)N(C1=C(Cl)C(=O)c2ccccc2C1=O)C1CCCCC1,inactive
13,COc1ccccc1OCC(=O)NNC(=O)c1ccoc1C,inactive
14,COc1cc2cc(C(c3nnnn3C(C)(C)C)N3CCc4ccccc4C3)c(=O)[nH]c2cc1OC (stereo unspecified),inactive
15,Cc1cc(Nc2cc(Cl)cc(Cl)c2)nc(N)n1,inactive
16,CC(=O)c1ccc(Oc2cc(C)nc(-n3nc(C)cc3C)n2)cc1,inactive
17,CCN1/C(=C/c2ccc3ccccc3[n+]2CC)C=Cc2ccccc21,inactive
18,CCCCCCCCCCn1c2c(c(=N)c3c1CCC3)CCC2,inactive
19,COc1ccc2cc(C)c3nnc(SCC(=O)Nc4nc(-c5ccc(F)cc5)cs4)n3c2c1,inactive
20,COCCN(C(=O)CCl)C(C(=O)NC1CCCCC1)c1ccccc1C (stereo unspecified),inactive
21,COc1ccc(C(C)(O)c2nc(-c3ccc(F)cc3OC)cs2)cc1 (stereo unspecified),inactive
22,Nc1cccc2c1C(=O)N(C(=O)/C=C/c1ccc(F)cc1)C2=O,inactive

row,SMILES,outcome
1,CC(=O)Cn1ncc(Br)c(Br)c1=O,inactive
2,Cn1c(Cl)cnc1C1CC(=O)c2cc(Cl)ccc2O1 (stereo unspecified),inactive
3,Cc1c(C(=O)Nc2ccc3oc(-c4cccnc4)nc3c2)oc2ccccc12,inactive
4,O=C(N/N=C\C=C\c1ccc([N+](=O)[O-])o1)c1cccs1,inactive
5,O=C(Nc1ccc(-c2nc3cc(NC(=O)c4cccs4)ccc3o2)cc1)c1cccs1,inactive
6,O=C(Nc1ccc(N2CCCC2)c(Cl)c1)c1ccc([N+](=O)[O-])o1,inactive
7,O=C(NCc1ccccc1)C(=O)NCC1COc2ccccc2O1 (stereo unspecified),inactive
8,CN=c1sc(C(=O)Nc2cccc(Cl)c2)cc(=O)n1C,inactive
9,O=C(CN1C(=O)/C(=C\c2ccc(F)cc2)Oc2ccccc21)N1CCN(c2ccccn2)CC1,inactive
10,O=C1CCCC2=C1C(c1ccc(Cl)cc1)n1c(s/c(=C\c3ccc4ccncc4c3)c1=O)=N2 (stereo unspecified),inactive
11,COc1cccc(-n2c(SCC(=O)NC3CCCCC3)nc3n[nH]c(C)c3c2=N)c1,inactive
12,COc1ccc(C(=O)/C=C\c2ccc(NC(=O)c3cccs3)cc2)cc1,inactive
13,O=C1CCCN1CCCNc1nc(NCc2ccccc2)nc2ccsc12,inactive
14,Cc1ccsc1CNc1ncnc2ccc(-c3c(C)noc3C)cc12,inactive
15,COc1ccc(C(=O)c2cc([N+](=O)[O-])ccc2N2CCN(C)CC2)cc1,inactive
16,CCOc1cc(/C=C/C(=O)c2ccc3c(c2)OCCO3)ccc1OCC(=O)N(C)C,inactive
17,CN(C)c1ccc(/C=C/C(=O)c2ccc(C(C)(C)C)cc2)cc1[N+](=O)[O-],inactive
18,COc1cc(/C=C/C(=O)c2ccc3c(c2)OCCO3)cc(OC)c1OC,inactive

# From PubChem BioAssay AID624404 (Broad Institute, 2012)
